Measurements taken from PubChem BioAssay AID1159580 (chemical genetic matrix, 2015).
Out of some 5,500 compounds screened, about 2,000 (36%) were called active. Roughly 18% stayed inconclusive and do not appear here. Rule as the data show it: active = normalized growth mostly below about 0.91 (no sharp cut-off); inconclusive = no clear call, values can overlap the other calls; inactive = mostly above about 0.92. The list shows a part of the results.

Test: chemical genetic growth profiling, strain panel (AID 1159580);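 also: tested at 20 µM; growth read once vehicle control cultures reached saturation at 30 °C; 1 = growth at the plate median or of vehicle wells; lower values mean less growth of the strain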
Conditions: S. cerevisiae deletion strains, growth OD
[1] = locus YHR030C, strain SLT2, active compounds read low
[2] = locus YHR079C, strain IRE1, active compounds read low
[3] = locus YJL095W, strain BCK1, active compounds read low
[4] = locus YJR066W, strain TOR1, active compounds read low
[5] = locus YLR113W, strain HOG1, active compounds read low
[6] = locus YNL183C, strain NPR1, active compounds read low
[7] = locus YOR231W, strain MKK1, active compounds read low
[8] = locus YPL256C, strain CLN2, active compounds read low

Measured: normalized growth

O=C(Nc1cccc(C(F)(F)F)c1)Oc1ccc(F)cc1Cl
active: [1] 0.822 | [5] 0.762 | [8] 0.778
inactive: locus YAR019C, strain CDC15, active compounds read low 0.977 | locus YBL105C, strain PKC1, active compounds read low 0.977 | locus YBR135W, strain CKS1, active compounds read low 0.982 | locus YBR136W, strain MEC1, active compounds read low 0.98 | locus YBR160W, strain CDC28, active compounds read low 0.979 | locus YDL017W, strain CDC7, active compounds read low 0.985 | locus YDL028C, strain MPS1, active compounds read low 0.977 | locus YDL101C, strain DUN1, active compounds read low 0.992 | locus YDL108W, strain KIN28, active compounds read low 0.97 | locus YDL132W, strain cdc53, active compounds read low 0.974 | locus YDL214C, strain PRR2, active compounds read low 0.978 | locus YDR052C, strain DBF4, active compounds read low 0.985 | locus YDR054C, strain cdc34, active compounds read low 0.975 | locus YDR226W, strain ADK1, active compounds read low 0.975 | locus YDR477W, strain SNF1, active compounds read low 0.993 | locus YER123W, strain YCK3, active compounds read low 0.965 | locus YER133W, strain GLC7, active compounds read low 0.983 | locus YFL009W, strain cdc4, active compounds read low 0.974 | locus YFL029C, strain CAK1, active compounds read low 0.977 | locus YFR003C, strain YPI1, active compounds read low 0.982 | locus YFR019W, strain FAB1, active compounds read low 0.987 | locus YFR028C, strain CDC14, active compounds read low 0.98 | locus YGR040W, strain KSS1, active compounds read low 0.977 | locus YGR052W, strain FMP48, active compounds read low 1 | locus YGR092W, strain DBF2, active compounds read low 0.951 | [2] 0.87 | locus YHR082C, strain KSP1, active compounds read low 1.1 | locus YHR205W, strain SCH9, active compounds read low 0.951 | locus YIL147C, strain SLN1, active compounds read low 0.975 | [3] 0.955 | locus YJL128C, strain PBS2, active compounds read low 0.947 | locus YJL157C, strain FAR1, active compounds read low 0.98 | locus YJR016C, strain ILV3, active compounds read low 0.984 | locus YJR066W, strain TOR1 (second series), active compounds read low 0.938 | [4] 1.04 | locus YKL048C, strain ELM1, active compounds read low 1 | locus YKL067W, strain YNK1, active compounds read low 1.01 | locus YKL101W, strain HSL1, active compounds read low 0.983 | locus YKL193C, strain SDS22, active compounds read low 0.983 | locus YKL203C, strain TOR2, active compounds read low 1.02 | locus YLR133W, strain CKI1, active compounds read low 0.976 | locus YLR403W, strain SFP1, active compounds read low 0.964 | locus YML070W, strain DAK1, active compounds read low 0.979 | locus YMR001C, strain CDC5, active compounds read low 0.984 | locus YMR205C, strain PFK2 (second series), active compounds read low 1 | locus YMR277W, strain FCP1, active compounds read low 0.977 | locus YNL006W, strain LST8, active compounds read low 0.976 | locus YNL020C, strain ARK1, active compounds read low 0.967 | locus YNL161W, strain CBK1, active compounds read low 0.983 | [6] 0.998 | locus YNL207W, strain RIO2, active compounds read low 0.972 | locus YNL222W, strain SSU72, active compounds read low 0.973 | locus YNL307C, strain MCK1 (second series), active compounds read low 0.982 | locus YOL078W, strain AVO1, active compounds read low 0.983 | locus YOL136C, strain PFK27, active compounds read low 0.969 | locus YOR061W, strain CKA2, active compounds read low 0.983 | locus YOR119C, strain RIO1, active compounds read low 1.05 | [7] 0.912 | locus YOR329C, strain SCD5, active compounds read low 0.979 | locus YPL031C, strain PHO85, active compounds read low 0.97 | locus YPL153C, strain RAD53, active compounds read low 0.974 | locus YPL204W, strain HRR25, active compounds read low 0.992 | locus YPL209C, strain IPL1, active compounds read low 0.979 | locus YPR025C, strain CCL1, active compounds read low 0.979 | locus YPR106W, strain ISR1, active compounds read low 0.99 | locus YPR111W, strain DBF20, active compounds read low 0.964 | strain NNK1, active compounds read low 0.989 | strain TSCII, active compounds read low 0.972

O=C(NC(=O)c1c(F)cccc1F)Nc1cc(Cl)c(OC(F)(F)C(F)C(F)(F)F)cc1Cl (stereo unspecified)
inactive: locus YAL021C, strain ccr4, active compounds read low 0.983 | locus YAL026C, strain drs2, active compounds read low 0.987 | locus YAL030W, strain snc1, active compounds read low 0.998 | locus YBL061C, strain skt5, active compounds read low 0.974 | locus YBR009C, strain hhf1, active compounds read low 0.997 | locus YBR023C, strain chs3, active compounds read low 0.981 | locus YBR171W, strain sec66, active compounds read low 0.987 | locus YBR231C, strain swc5, active compounds read low 0.977 | locus YBR279W, strain paf1, active compounds read low 0.988 | locus YCL011C, strain gbp2, active compounds read low 0.987 | locus YCL016C, strain dcc1, active compounds read low 0.988 | locus YCL061C, strain MRC1, active compounds read low 0.989 | locus YCL069W, strain vba3, active compounds read low 0.99 | locus YCR088W, strain abp1, active compounds read low 0.988 | locus YDL005C, strain med2, active compounds read low 0.984 | locus YDL040C, strain nat1, active compounds read low 0.98 | locus YDR001C, strain nth1, active compounds read low 0.991 | locus YDR069C, strain doa4, active compounds read low 0.989 | locus YDR137W, strain rgp1, active compounds read low 0.988 | locus YDR159W, strain sac3, active compounds read low 1 | locus YDR195W, strain ref2 1.01 | locus YDR297W, strain sur2, active compounds read low 0.978 | locus YDR334W, strain swr1, active compounds read low 0.981 | locus YDR335W, strain msn5, active compounds read low 0.99 | locus YDR392W, strain spt3, active compounds read low 0.98 | locus YEL003W, strain gim4, active compounds read low 1.01 | locus YEL037C, strain rad23, active compounds read low 0.991 | locus YEL061C, strain CIN8 (second series), active compounds read low 0.995 | locus YER015W, strain faa2, active compounds read low 0.983 | locus YER016W, strain bim1, active compounds read low 0.996 | locus YER111C, strain swi4, active compounds read low 0.982 | locus YER155C, strain BEM2 (second series), active compounds read low 0.998 | locus YFR010W, strain ubp6, active compounds read low 0.986 | locus YGL167C, strain pmr1, active compounds read low 0.977 | locus YGL173C, strain kem1, active compounds read low 0.999 | locus YGL227W, strain vid30, active compounds read low 0.997 | locus YGL240W, strain doc1, active compounds read low 0.99 | locus YGL253W, strain hxk2, active compounds read low 0.987 | locus YHR013C, strain ard1, active compounds read low 0.96 | locus YHR027C, strain rpn1, active compounds read low 0.996 | [1] 1.04 | [2] 1.03 | locus YHR142W, strain chs7, active compounds read low 0.997 | locus YJL092W, strain hpr5, active compounds read low 0.993 | locus YJL095W, strain BCK1 (second series), active compounds read low 0.986 | [3] 1.04 | locus YJL115W, strain asf1, active compounds read low 0.987 | locus YJL129C, strain trk1, active compounds read low 0.988 | locus YJL154C, strain vps35, active compounds read low 0.985 | locus YJL164C, strain tpk1, active compounds read low 0.988 | locus YJL166W, strain qcr8, active compounds read low 0.995 | locus YJL187C, strain SWE1, active compounds read low 0.986 | [4] 0.977 | locus YKL160W, strain elf1, active compounds read low 0.983 | locus YKR026C, strain gcn3, active compounds read low 0.989 | locus YKR091W, strain srl3, active compounds read low 0.989 | locus YLL001W, strain dnm1, active compounds read low 0.996 | locus YLL026W, active compounds read low 0.995 | locus YLL041C, strain sdh2, active compounds read low 0.994 | locus YLR027C, strain aat2, active compounds read low 0.993 | [5] 1.01 | locus YLR221C, strain rsa3, active compounds read low 0.984 | locus YLR258W, strain gsy2, active compounds read low 0.999 | locus YLR262C, strain YPT6 (second series), active compounds read low 0.995 | locus YLR320W, strain mms22, active compounds read low 0.981 | locus YLR342W, strain FKS1, active compounds read low 0.985 | locus YLR357W, strain rsc2, active compounds read low 0.994 | locus YLR370C, strain arc18, active compounds read low 0.986 | locus YLR384C, strain iki3, active compounds read low 0.976 | locus YML120C, strain ndi1, active compounds read low 0.987 | locus YMR058W, strain fet3, active compounds read low 0.994 | locus YMR125W, strain sto1, active compounds read low 0.979 | locus YMR129W, active compounds read low 0.997 | locus YMR205C, strain PFK2, active compounds read low 0.982 | locus YMR231W, strain pep5, active compounds read low 1 | locus YNL071W, strain lat1, active compounds read low 0.992 | [6] 0.973 | locus YNL209W, strain ssb2, active compounds read low 0.978 | locus YNL248C, strain rpa49, active compounds read low 0.991 | locus YNL322C, strain KRE1 (second series), active compounds read low 0.993 | locus YNR049C, strain mso1, active compounds read low 0.986 | locus YOR001W, strain rrp6, active compounds read low 0.987 | locus YOR070C, strain gyp1, active compounds read low 0.989 | locus YOR080W, strain dia2, active compounds read low 0.991 | locus YOR083W, strain WHI5, active compounds read low 0.988 | locus YOR106W, strain vam3, active compounds read low 0.994 | [7] 0.992 | locus YOR265W, strain rbl2, active compounds read low 0.985 | locus YOR270C, strain vph1, active compounds read low 0.987 | locus YOR290C, strain snf2, active compounds read low 0.977 | locus YPL051W, strain arl3, active compounds read low 0.997 | locus YPL078C, strain atp4, active compounds read low 0.99 | locus YPL106C, strain sse1, active compounds read low 0.976 | locus YPL240C, strain hsp82, active compounds read low 0.984 | [8] 1.03
